Sampled rows, rich in hits. Any-hit rate of the full collection: about 19%.
HT1080 IDH1KD tx – qHTS for induction of synthetic lethality in tumor cells producing 2HG: qHTS for the HT-1080-IDH1KD cell line; 360,000 tested, 2% active; Potency, µM (series often up to 46.1 µM), hits mostly cytotoxic; HT-1080 IDH1 knockdown viability, ATP luminescence, 48 h
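IDH1KD HT-1080 cells, 750/well, RPMI + 5% FBS; compound pinned after 2 h settling; 48 h, 37 °C; CellTiter-Glo luminescence; % activity normalised to DMSO and no-cell wells; curves fitted, classed by r2 and efficacy.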
HT1080NT lethal – qHTS for induction of synthetic lethality in tumor cells producing 2HG: qHTS for the HT-1080-NT fibrosarcoma cell line | HT-1080-NT fibrosarcoma viability, CellTiter-Glo ATP luminescence, 48 h | AID 686970, 2013 | 360,000 tested, 1.6% active | Potency, µM (series often up to 46.1 µM), most hits filed as cytotoxic;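 note: NT is the 2HG producing partner of a matched IDH1 knockdown line; nearly all actives have a fitted effect of over 55% in size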
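Viability by CellTiter-Glo luminescence after 48 h compound exposure at 37C of HT-1080-NT cells (750/well, RPMI, 5% FBS). % activity scaled between DMSO wells and medium-only wells, then curve-fitted and categorized by curve class.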
DT40 TDP1 CPT – qHTS for Inhibitors of human tyrosyl-DNA phosphodiesterase 1 (TDP1): qHTS in cells in presence of CPT; Potency, µM (doses to about 46.2 µM), usual class: inhibitors; 420,000 tested, 12% active; chicken DT40 Tdp1-/-;hTDP1 cells + 20 nM CPT, ATP luminescence, 48 h; note: nearly all actives have a fitted effect of over 55% in size
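Cell growth measured by CellTiter-Glo luminescence after a minimum 48 h, 37 C compound exposure with 20 nM CPT in Tdp1-knockout DT40 cells stably expressing hTDP1, seeded 400/well; qHTS titration format.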
IL-1B inflam inh – qHTS for Inhibitors of Inflammasome Signaling: IL-1-beta AlphaLISA Primary Screen; AID 743279, 2014; activity change, % at 57.5 µM; THP-1 LPS/ATP IL-1B secretion, AlphaLISA, 16 h; hits give low values; 360,000 tested, 4.7% active; in the data active = activity change below about -50%; inconclusive = mostly about -30% to -49%
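THP-1 cells pretreated 1 hr with compounds (up to 57.5 uM final), then stimulated with LPS (250 ng/mL final) plus ATP (1.25 mM final); secreted IL-1B measured by AlphaLISA after 16 hr, decreased signal indicating inhibition.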
DT40 TDP1 no CPT – qHTS for Inhibitors of human tyrosyl-DNA phosphodiesterase 1 (TDP1): qHTS in cells in absence of CPT; 420,000 tested, 15% active; Potency, µM (doses to about 46.2 µM), actives largely listed as inhibitors; DT40 Tdp1-/- hTDP1 cells, no CPT, ATP luminescence, 48 h; note: nearly all actives have a fitted effect of over 55% in size
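Luminescent ATP content (CellTiter-Glo) served as the growth readout. Knockout chicken DT40 cells expressing human TDP1 were exposed to compounds without camptothecin for a minimum 48 hr at 37 °C.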
ELG1 repair inh – qHTS screen for small molecules that inhibit ELG1-dependent DNA repair in human embryonic kidney (HEK293T) cells expressing luciferase-tagged ELG1; HEK293T ELG1-luciferase reporter, luminescence, 16 h; DNA damage induced by 5-fluorouridine; Potency, µM (highest dose often 46.1 µM), hits mostly inhibitors; 330,000 tested, 2.3% active; AID 504467, 2011; note: nearly all actives have a fitted effect of over 55% in size
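Overnight (16 hr) co-exposure of 2,000 cells/well to 5-fluorouridine and compound at 37 °C preceded detection. Luciferase was quantified via ONE-Glo luminescence; loss of signal denotes inhibition.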
Each line names hits and unclear results; the compound was inactive in the other large screens. Unless noted, calls come from the whole dose curve; as a rule, active = well fitted curve in the direction sought with a large enough effect; inconclusive = small, poorly fitted or top-dose-only effect, or another doubt; inactive = no such curve, though single readings can be large; an effect the other way counts as inactive or inconclusive.

CC(=O)Nc1ccc(CN2CCc3c([nH]c4ccccc34)C2c2ccccn2)cc1 (stereo unspecified)	HT1080 IDH1KD tx 18µM, HT1080NT lethal 23µM, DT40 TDP1 CPT inconclusive, DT40 TDP1 no CPT 21µM, ELG1 repair inh inconclusive
CCCCOC(=O)c1cccc(NC(=O)CCC(=O)O)c1	none
COc1ccc(F)cc1CSc1nnnn1-c1ccc(O)cc1	DT40 TDP1 no CPT inconclusive
Cc1cc(Cl)ccc1C(=O)C1CCCN(C(=O)c2cnsn2)C1 (stereo unspecified)	DT40 TDP1 CPT inconclusive, DT40 TDP1 no CPT inconclusive, ELG1 repair inh inconclusive
COC(=O)C(C)N(C(=O)c1ccc(Cl)cc1)c1c(C)cccc1C (stereo unspecified)	DT40 TDP1 CPT 15µM, DT40 TDP1 no CPT inconclusive
COc1ccccc1OCc1cc(C(=O)NCc2ccc(N3CCCC3=O)cc2)no1	none
COCCNc1nc(NCc2ccccc2)c2cnn(C)c2n1	DT40 TDP1 no CPT inconclusive
CC1=Nn2c(nnc2-c2ccccc2Cl)SC1	none
CCN(CC)C(C(=O)NC1CCCCC1)c1ccc(C)cc1 (stereo unspecified)	DT40 TDP1 no CPT inconclusive
Cc1ccc(NC(=O)c2cc(S(=O)(=O)NCCC3=CCCCC3)ccc2F)cc1	DT40 TDP1 CPT inconclusive, IL-1B inflam inh -65, DT40 TDP1 no CPT inconclusive
COC(=O)[C@@]12C[C@@H](CC(=O)NCC34CC5CC(CC(C5)C3)C4)C(=O)N(Cc3cccc4ccccc34)C1=CCC(C)(C)C2	DT40 TDP1 CPT inconclusive, DT40 TDP1 no CPT inconclusive (no result: ELG1 repair inh)
CCOC(=O)Cc1cnc(NC(=O)CSc2nc(C(C)C)cc(=O)[nH]2)s1	none
COc1ccc(-n2cc(-c3ccccc3)c3c(NC4CCCC4)ncnc32)cc1	DT40 TDP1 CPT 23µM, DT40 TDP1 no CPT 18µM (no result: HT1080 IDH1KD tx, HT1080NT lethal, IL-1B inflam inh, ELG1 repair inh)
COc1cccc(C2CC(C(F)(F)F)n3ncc(C(=O)NC(C)(C)C)c3N2)c1 (stereo unspecified)	none
CN(C)CC/C=C1/c2ccccc2CS(=O)(=O)c2ccccc21	none (no result: ELG1 repair inh)
O=C1CCCN1CCC1CCN(C2CC(=O)N(c3ccc(F)cc3)C2=O)CC1 (stereo unspecified)	DT40 TDP1 CPT 18µM, DT40 TDP1 no CPT 21µM (no result: ELG1 repair inh)
O=c1[nH]c(C2CCN(S(=O)(=O)c3ccccc3C(F)(F)F)CC2)nc2c1nnn2Cc1ccccc1	HT1080 IDH1KD tx inconclusive, HT1080NT lethal inconclusive, DT40 TDP1 CPT inconclusive, IL-1B inflam inh -51, DT40 TDP1 no CPT inconclusive, ELG1 repair inh inconclusive
CC(=O)c1ccc(C(=O)N2CCc3c([nH]c4ccccc34)C2c2cccc(C)n2)s1 (stereo unspecified)	HT1080 IDH1KD tx inconclusive, DT40 TDP1 CPT 23µM, IL-1B inflam inh -67, DT40 TDP1 no CPT 15µM, ELG1 repair inh inconclusive
COc1ccc(-c2cc(C(=O)OC(C)C(=O)c3ccccc3)c3cccc(Cl)c3n2)cc1 (stereo unspecified)	none (no result: HT1080 IDH1KD tx, HT1080NT lethal, IL-1B inflam inh, ELG1 repair inh)
COc1ccc(Cc2c(-c3ccc(Cl)cc3)nc3c(C)cc(Br)cn23)c(C)c1	HT1080 IDH1KD tx inconclusive, HT1080NT lethal inconclusive, DT40 TDP1 CPT 23µM, DT40 TDP1 no CPT 21µM (no result: ELG1 repair inh)
CN=c1scc(-c2ccccc2F)n1/N=C/c1ccc(O)c(O)c1O	HT1080 IDH1KD tx inconclusive, DT40 TDP1 CPT 13µM, DT40 TDP1 no CPT 11.6µM, ELG1 repair inh inconclusive
NC(=O)CC(NC(=O)c1cccc(Br)c1)c1ccc(N2CCC(Br)CC2)c([N+](=O)[O-])c1 (stereo unspecified)	DT40 TDP1 CPT 21µM, DT40 TDP1 no CPT inconclusive

Screening results as filed in PubChem.
